The whole screen tested about 48,000 compounds, of which about 13,000 (27%) showed an effect of 50% or more. The list shows a part of the results.
The compounds below were run on Wolbachia pipientis (assay: Anti-Wolbachia Cell-Based Screen). Details: 5 µM.
Format: functional
Design: scale not given: in the data most compounds retested in dose-response had high values

| Structure (SMILES) | Percent Effect [%] |
| --- | --- |
| CC(C)c1nccn1CCCNC(=O)c1ccc(-c2cccnc2)nc1 | 8.791 |
| Cc1ccc(CCNc2nc(-c3ccncc3)nc3c2CCNCC3)o1 | -0.1721 |
| N#Cc1cccnc1N[C@@H]1c2ccccc2C[C@@H]1O | 4.876 |
| COc1ncccc1CNC(=O)N1CCC(CNC(C)=O)CC1 | 18.77 |
| O=C1CCN(C(=O)CCc2cc(Br)cs2)CCN1 | -5.326 |
| Cc1noc(C2CCCN(C(=O)c3cc(Cl)cn3C)C2)n1 (stereo unspecified) | -4.017 |
| CCC(=O)N1CCCCC1c1nc(O)c2c(n1)CN(S(=O)(=O)CC)CC2 (stereo unspecified) | 126.4 |
| O=C(CN1CCC(c2ccnn2CCO)CC1)NCC1CC1 | -5.639 |
| O=C(Nc1cccn(CC(F)(F)F)c1=O)c1ccncc1F | -0.2014 |
| COc1cc(C)ccc1C(=O)N1CCC2(CCC(=O)N(C(C)C)C2)CC1 | -6.21 |
| CCOCC(O)c1nc2c([nH]1)CC(C)(C)CNC2=O (stereo unspecified) | 90.67 |
| CCc1nc(CNC2CCCCNC2=O)cs1 (stereo unspecified) | -6.937 |
| CN(C)S(=O)(=O)c1ccc(CNC(=O)c2cn3c(n2)CNCC3)cc1 | -2.346 |
| O=C(CCC(=O)N1CCOCC1c1ccccc1)c1cccs1 (stereo unspecified) | -0.4955 |
| Cc1nc[nH]c1-c1nccn1CCCN(C)C | -1.575 |
| Cc1ccc(N2CCCN(C(=O)CC3CCCO3)CC2)nn1 (stereo unspecified) | 4.405 |
| CC1CCN(C)c2ccccc2N1C(=O)c1ccc(=O)n(C)c1 (stereo unspecified) | -5.744 |
| O=C(CCNc1ncc2c(n1)CCN2c1ccccc1)N1CCCC1 | 15.12 |
| COCc1ncc(CN2CC(Oc3c(C)cccc3C)C2)cn1 | 2.359 |
| CN(C)[C@@H]1CCN(S(=O)(=O)C2CC2)[C@H]1Cc1ccccc1.O=C(O)C(F)(F)F | 106 |
| NCC(=O)N1CCC2(CC1)CN(C(=O)Cc1ccc(Cl)cc1)CCO2 | 111 |
| COc1ccc(F)cc1S(=O)(=O)NCC(O)c1sccc1C (stereo unspecified) | 28.76 |
| CN1CCCC2(CCN(c3cc(C(F)(F)F)nc(N(C)C)n3)C2)C1=O (stereo unspecified) | 7.307 |
| CC(=O)Nc1ccc(CC(=O)N2CC(S(=O)(=O)C3CCCCC3)C2)cc1 | 1.653 |
| NC(=O)NCCC(=O)NCc1cccnc1N1CCc2ccccc2C1 | 5.248 |
| CC(C)=CCCC(C)CN1CCC(n2cc(C(=O)NCCO)nn2)CC1 (stereo unspecified) | -5.673 |

| Structure (SMILES) | Percent Effect [%] |
| --- | --- |
| COC(=O)c1cnc(/C=C/c2ccc(C(=O)O)cc2)s1 | -4.44 |
| CCS(=O)(=O)N1CCC[C@]2(C(=O)N(C)C)CN(c3ncccn3)C[C@@H]2C1.O=C(O)C(F)(F)F | -12.08 |
| CC(C)(C)NC(=O)c1ccccc1NC(=O)c1ccncc1 | 2.582 |
| CC(C)CN1CCS(=O)(=O)[C@@H]2CCN(S(=O)(=O)c3ccccc3)CC[C@@H]21.O=C(O)C(F)(F)F | -6.866 |
| COc1ccc(C(=O)N2CC(=O)N(C3CCC3)CC(O)C2)cc1OC (stereo unspecified) | 103.9 |
| CC(C)(C)CCNC(=O)c1ccc(Cl)c(NS(C)(=O)=O)c1 | -2.179 |
| Clc1cc(NCc2ncc[nH]2)nc2[nH]ccc12 | 61.99 |
| Cc1cnn(C2CCCN(C(=O)c3ccc4c(c3)CCC4)C2)c1 (stereo unspecified) | 100.4 |
| Cc1cnn(CCNCC(O)COc2ccc(C#N)cc2)c1 (stereo unspecified) | -2.958 |
| Nc1nc(NCCc2[nH]nc3c2CCCC3)cc(N2CCOCC2)n1 | -17.88 |
| O=C1CN(c2ccc(CNC(=O)c3cccnc3O)cc2F)CCN1 | -18.4 |
| COc1ncc(C2(O)CCN(Cc3cccs3)CC2)c(OC)n1.Cl | -7.48 |
| Cc1ccc(CNC2(Cc3cc(-c4ccc(F)cc4)on3)COC2)o1 | -24.42 |
| CCC(NCc1ncc[nH]1)c1nc(C(F)(F)F)cs1 (stereo unspecified) | -16.74 |
| COc1ccc(CN2CC(O)CN(C(=O)C3CCC3)CC2=O)cc1 (stereo unspecified) | 125.6 |
| CC(NCc1ccc(OCC(N)=O)cc1)c1ccc(Cl)cc1Cl.Cl (stereo unspecified) | -2.997 |
| Cc1csc2c(C3CCCN(C(=O)CCn4cncn4)C3)nc(C)n12 (stereo unspecified) | 98.48 |
| COC(=O)c1ccc2ccn(CC3CCCN(C)C3)c(=O)c2c1 (stereo unspecified) | -29.85 |
| CC1(C)CC(CC(=O)N2CC(C)(C)[C@@](C)(O)C2)CC(C)(C)N1 | -10.88 |
| CN(C)c1nc(N)nc(CN2CCC(c3ccccc3)CC2)n1 | -7.992 |
| O=C(O)C(F)(F)F.O=C(c1ccncc1)N1CCC2(CC1)C(=O)Nc1ccccc12 | -18.03 |
| CCC(=O)Nc1cccc(OCC(=O)N(C)Cc2ccon2)c1 | -42.8 |
| CCn1cnnc1C1CCN(C(=O)c2ccc(Cl)cc2OC)CC1 | 99.28 |
| Cc1nc(CN2CCC3(CCN(c4cnn(C)c4)C3=O)C2)cs1.O=C(O)C(F)(F)F (stereo unspecified) | 109 |
| CNC(=O)C1(Cc2cc(C(C)C)no2)CCN(Cc2cccnc2)C1 (stereo unspecified) | 113.2 |
| CC(C)N1CC[C@H]2[C@H](C[C@@H](Cn3cccn3)N2c2nccs2)C1.O=C(O)C(F)(F)F.O=C(O)C(F)(F)F.O=C(O)C(F)(F)F | 108.8 |

| Structure (SMILES) | Percent Effect [%] |
| --- | --- |
| CC1CCCN(C(=O)NCC(F)F)C1 (stereo unspecified) | -0.801 |
| CCCN1CCCC2(CCN(Cc3cncn3C3CCCC3)C2)C1=O (stereo unspecified) | 1.607 |
| Cc1nc(N2CCCC2)nc(C)c1NS(=O)(=O)c1ccccc1F | -5.726 |
| O=C(NCc1cccnc1)C1=NOC2(CCN(C(=O)N3CCCC3)C2)C1.O=C(O)C(F)(F)F (stereo unspecified) | -7.099 |
| Cc1cc(C(=O)N2CCCS2(=O)=O)c(C)o1 | 122.2 |
| COCCC(=O)N1CCn2c(COCC3CC3)cnc2C1C (stereo unspecified) | -18.59 |
| Cc1cccc(-n2cc(CNc3ncnc4c3CCNCC4)cn2)c1 | 94.66 |
| Cc1ccc(CN(Cc2nc3c(cnn3C)c(=O)[nH]2)C2CC2)o1 | 96.47 |
| Cn1nnc2c1C(COCc1ccccn1)CN(C(=O)c1ccsc1)C2.O=C(O)C(F)(F)F (stereo unspecified) | -2.517 |
| CC(=O)c1ccc(OCC(C)O)cc1O (stereo unspecified) | 100.7 |
| c1cc(C2CCN(c3cnccn3)CC2)ncn1 | 111.8 |
| O=C(c1ccc[nH]1)N1C[C@H]2CC[C@@H]1CN(C1Cc3ccccc3C1)C2 | -8.418 |
| O=C1CSCN1CC(=O)N1CCCC1c1nc2ccccc2s1 (stereo unspecified) | -3.784 |
| O=C(NC[C@]12COC[C@H]1CN(Cc1nccs1)C2)c1ccccc1.O=C(O)C(F)(F)F | 17.76 |
| Cc1cnn(CCNCC(O)COc2cccc(C(F)(F)F)c2)c1 (stereo unspecified) | -5.996 |
| CCn1c(Cn2cncn2)nnc1C1CCN(Cc2ccc(C)o2)CC1 | -1.569 |
| COCC1CN(C(=O)c2cnc(C)cn2)Cc2ncnn2C1 (stereo unspecified) | -2.14 |
| O=C(c1cc(-c2ccc(O)cc2)n[nH]1)N1CCCC1c1cccnc1 (stereo unspecified) | -9.956 |
| C[C@@H]1CN(c2ccc(Cl)cn2)CC[C@@]1(O)C1CCOCC1 | 111.4 |
| N#Cc1cccc(N2CCC3(CCC(=O)N(CCCO)C3)CC2)n1 | -9.323 |
| O=C(CNCc1ccccc1Cn1cccn1)Nc1cnccn1 | 109.9 |
| O=C(CCn1c(=O)oc2ccccc21)NCC(O)c1ccc(Cl)cc1 (stereo unspecified) | 131.9 |
| CC(C)(C)c1nc(CC(=O)NC2CCN(C3CC3)C2)cs1 (stereo unspecified) | -2.238 |
| Cc1cccc(Oc2nccnc2C2CCN(C(=O)C(C)(C)N)CC2)c1 | 110.7 |
| c1cnc(N2CCOCC3(CCN(c4cnccn4)CC3)C2)nc1 | -29.45 |
| CC(=O)Nc1ccc2c(c1)CN(C(=O)c1ccco1)CC2 | 113.8 |

| Structure (SMILES) | Percent Effect [%] |
| --- | --- |
| CC(C)[C@H]1COC(=O)N1CC(=O)N1CCN(C(=O)c2ccco2)CC1 | 1.132 |
| CC(c1nc(C(C)(C)C)no1)N1CCC(N2CCCC2)CC1 (stereo unspecified) | -1.947 |
| O=S(=O)(NCC(c1ccsc1)N1CCCCCC1)c1cccs1 (stereo unspecified) | 116.8 |
| Cc1ccc(CN2C[C@H]3CC[C@@H]2CN(Cc2[nH]cnc2C)C3)o1 | 6.692 |
| Cc1ccc(NC(=O)c2nc(N3CCCCC3)ncc2Cl)cc1I | 14.77 |
| Cc1cccc(CN2CCN(C(=O)c3cccnc3O)CC2)c1 | -8.356 |
| COc1ccnc(N(C)Cc2c(C)noc2C)n1 | 0.6416 |
| Cc1n[nH]c(C2CN(Cc3csc(C4CC4)n3)CCO2)n1 (stereo unspecified) | -12.76 |
| O=C(O)C(F)(F)F.O=C(c1nc2c(o1)CN(CC1CC1)C2)N1CCCC1 | -4.032 |
| NC(=O)CN1CCC(c2cccc(Oc3ccccc3)n2)CC1 | 173 |
| O=C(c1ccnnc1)N1CC[C@H]2[C@H]1CCN2S(=O)(=O)C1CC1 | -8.086 |
| CCC(C(=O)NCc1ccncc1)N(c1cccc(C)c1)S(C)(=O)=O (stereo unspecified) | -0.3468 |
| CCOCC1CN(c2ncc(F)cn2)Cc2cn(CC)nc21 (stereo unspecified) | -1.494 |
| CC(C)c1nc(C2CCCN2c2ccnc(C3CCCC3)n2)no1 (stereo unspecified) | 0.08889 |
| O=C(O)C(F)(F)F.c1csc(CN2Cc3nccn3CC(Cn3cncn3)C2)c1 (stereo unspecified) | 90.09 |
| Cc1ccc(CN2CC[C@H]3OCC[C@@]3(COCC(=O)N(C)C)C2)s1.O=C(O)C(F)(F)F | -46.75 |
| CCc1ccc(CN2CCC3(CC2)CNC(=O)CO3)o1.O=C(O)C(F)(F)F | -11.34 |
| C[C@@H]1CN(Cc2ccccc2F)CC(C(N)=O)O1 (stereo partly specified) | 1.23 |
| COc1ccc(C(C(=O)O)N(C)Cc2c(C)nn(C)c2C)c(C)c1 (stereo unspecified) | 108.6 |
| CNC(=O)N1CCC2(CC1)C(=O)N(C)c1c(F)cccc12 | 16.38 |
| COc1ccccc1OCCCc1cc(C#N)ccn1 | -8.074 |
| CCOc1cccc2c1OCC(=O)N(c1ccc3c(c1)OCO3)C2 | 112.1 |
| CC(=O)N1[C@H](Cn2cncn2)C[C@@H]2CN(CC3CC3)CC[C@@H]21.O=C(O)C(F)(F)F | -0.2509 |
